Pf Dd2 inh: blocks in vitro growth of P. falciparum Dd2. P. falciparum Dd2 growth, SYBR Green, 72 h. Potency, µM (titrated, usually from 28.9 µM), hits mostly inhibitors. 120,000 compounds, 4.3% hits; active = well fitted inhibition curve with a large enough effect; note: nearly all actives have a fitted effect of over 65% in size
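Readout: SYBR Green fluorescence, 485 nm excitation, 535 nm emission, after ~16 h lysis at 37C. Before that, Dd2-infected red cells (2.5% hematocrit) grew 72 h with compound, 29 uM top final concentration.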
A number is an active result; 0 = inactive; [ ] = remark or other dose. Many of the other results were omitted from the sample, so hits are more common in it than they were.

SMILES | Pf Dd2 inh
COc1cccc(N2C(=O)NC(=NC3CCCCC3)C23CCN([S+](=O)([O-])c2cccc(C(F)(F)F)c2)CC3)c1 | 0
Cc1nnnn1CC(=O)Nc1nn(Cc2ccccc2)c2cccc(OC(C)C)c12 | 0
Cn1cc([C@@H](NC(=O)c2scc3c2CCCC3)C2CC(O)C2)cn1 (some centres undefined) | 0
CN(C)c1ccc(NC(=O)Cn2c(SCc3ccc(F)cc3)nc3ccncc32)cc1 | 0
O=C(NCCCN1CCOCC1)c1ccc2c(c1)N(Cc1ccccc1)C(=O)c1ccccc1S2 | 0
CC1=NS(=O)(=O)N(C)C=C1C(=O)OCc1noc(-c2ccccc2C)n1 | 0
Cc1noc(C)c1-c1cnc2[nH]cc(CC(=O)NCc3cccnc3)c2c1 | 0
COC(=O)c1nc2n(n1)C(c1cc(OC)ccc1OC)C=C(c1ccc(Br)cc1)N2 (centres undefined) | 0
COCCCN(CCC(=O)NCCOC)C(=O)c1cc(C)oc1C | 0
COC(=O)c1ccc2c(=O)n3nc(Nc4cc(OC)ccc4OC)sc3nc2c1 | 0
COCc1nc(C2CCCN(C(=O)c3ccc(OC)nc3OC)C2)no1 (centres undefined) | 0
O=c1n(-c2cccc(Cl)c2)nc2n1CCN([S+](=O)([O-])c1ccccc1)C2 | 0
COc1ccc(OC)c(NC(=O)Cn2cc(S(=O)(=O)c3ccccc3)c(=O)c3cc(C)ccc32)c1 | 0
Cn1c2c(c3ccccc31)CN(C(=O)Nc1ccccc1F)CC2 | 11.2µM
CC1=Nc2cc(C(=O)NC3CCCC3)ccc2Sc2ccc(Cl)cc21 | 11µM
CCOC(=O)C1CCN(C(=O)CCN(CC)C(=O)c2cc(C)oc2C)CC1 | 0
Cc1noc(C)c1CC(=O)N1CCCn2ccnc2C1c1ccccc1 (centres undefined) | 0
CC(C)NC(=O)N(C1CCOCC1)C1CN(S(=O)(=O)Cc2ccccc2F)C1 | 0
COc1cccc(-c2ccc(CN3C4CCC3CN(C(=O)Nc3ccccc3F)C4)cc2)c1 | 0
O=C(NCCc1ccccc1)N1CCCC(c2nc(CCOc3ccc(F)cc3)no2)C1 (centres undefined) | 0
CCCS(=O)(=O)N1CCC(Oc2ccccc2-c2nc(C3CC3)no2)C1 (centres undefined) | 0
CC(C)c1nnc(C2CN(C(=O)C3CCCCC3)CC23CCOCC3)o1 (centres undefined) | 0
COC(=O)c1cccc(NC(=S)N[C@H]2CO[C@H]3[C@@H]2OC[C@H]3OC(=O)Nc2cccc(C(F)(F)F)c2)c1 | 0
CCOCCCn1c(=N)c(C(=O)NC2CCCC2)cc2c(=O)n3cccc(C)c3nc21 | 2.24µM
CNC(=O)C1(N2CCC[C@H]2C(=O)N2CCCCCC2)COC1 | 0
SMILES | Pf Dd2 inh
O=C(NCCSc1c[nH]c2ccccc12)c1ccc(Cl)cc1 | 0
OCc1ccc(CN[C@H]2[C@H](O)[C@@H](N3CCC(Cc4ccccc4)CC3)[C@@H]3OC[C@H]2O3)o1 | 0
O=C1CCCN1CCCN1C(=O)[C@@H]2C[C@@H](O)CN2C2(CN(Cc3ccc(Cl)cc3)C2)C1=O | 0
CN1c2cc(C(=O)NCc3cccs3)ccc2C(=O)N2CCCCC21 (centres undefined) | 0
Cc1ccc(CNC(=O)c2ccc3nc(N4CCCCC4)sc3c2)cc1 | 0
CC1CCC2(CC1)NC(=O)N(CC(=O)N(C)C1CCCCC1)C2=O (centres undefined) | 0
CCc1cc(=O)n(CC(=O)Nc2ccccc2C)c(-c2cccc(F)c2)n1 | 0
Cc1cnc(C(=O)N[C@@H]2CCC[C@@H]2C(=O)NCCCN2CCOCC2)cn1 | 0
CC(C)N(Cc1ccccc1)C(=O)CN1C(=O)CSc2ccc(S(=O)(=O)N3CCCC3)cc21 | 7.9µM
Cc1cccc(C)c1NC(=O)CSc1ncc2c(n1)-c1ccc(Cl)cc1N(Cc1ccccc1)S2(=O)=O | 11µM
COCCNc1cc(-c2cncc(C(=O)N3CCOCC3)n2)c2cc[nH]c2n1 | 0
OCc1cc(CC2(NCC3CC3)COC2)no1 | 0
Cc1ccsc1CN(Cc1ccco1)C(=O)c1ccc(Cl)cc1 | 0
Cc1noc(C)c1CCC(=O)NC1CC(c2cc(=O)[nH]c(C3CC3)n2)C1 (centres undefined) | 0
COCCn1ncc(N2CCC(NC(=O)c3ccc(OC)c(F)c3)CC2)cc1=O | 0
CC[C@H]1CN(C(=O)C(C)(C)C)CC[C@H]1CC(=O)Nc1ccccc1 | 0
CCc1ccc(NC(=O)Cn2c(=O)c(CNc3ccccc3)cc3cc(OC)c(OC)cc32)cc1 | 0
COc1nc2c(cc1CNC(=O)c1c(C)cccc1C)C(=O)N(C1CCCC1)C2 | 0
COC1CN(c2cccc(F)c2)C12CCN(C(=O)C1CCCCC1)CC2 (centres undefined) | 10µM
Cc1ccc(C2=NC3(CCN(C(=O)c4ccc5c(c4)OCO5)CC3)ON2)cc1 | 0
CN(C)c1nccnc1OC1CCN(C(=O)CCC(=O)c2ccc(F)cc2)C1 (centres undefined) | 5.6µM
C=CCNC(=O)c1ccc2cncn2c1 | 0
O=[S+]1([O-])NCC2(CCN(Cc3cccc4ccccc34)C2)Nc2ccccc21 (centres undefined) | 12.6µM
COCCN1C(=O)c2ccccc2C(C(=O)Nc2nc(C)c(C)s2)C12CCCC2 (centres undefined) | 7.9µM
Cc1nc(-c2c3n(c(=O)n(CC(=O)Nc4ccc(F)cc4)c2=O)CCCC3)no1 | 0
SMILES | Pf Dd2 inh
O=S(=O)(N[C@H]1[C@H](O)[C@H](O)C[C@@H]1c1cncnc1)c1ccc(C(F)(F)F)cc1 | 0
c1ccc(OCc2cc(CC3(NCc4ccc5c(c4)OCO5)COC3)no2)cc1 | 0
CCOC(=O)c1cccc(NC(=O)c2cc3c(-c4cccc(OC)c4)nn(C)c3s2)c1 | 0
COC(=O)c1ccc([C@@H]2Nc3c(OC)ccc(C)c3[C@@H]3C=CC[C@@H]32)cc1 | 3.2µM
COc1ccc(CNC(=O)C[C@@H]2CCNC[C@@H]2Cc2cc(CC3CCCCC3)on2)cc1 | 11µM
O=C(c1[nH]nc2c1CCc1ccccc1-2)N1CCC(c2noc(-c3cccnc3)n2)C1 (centres undefined) | 0[5.79 µM]
O=C(C1CCCC1)N1CC2(CCCCN2CC2CC2)Cc2ccccc21 (centres undefined) | 0
O=C(Nc1nc2n(n1)C(c1ccc(F)cc1)C=C(c1ccc(Cl)cc1)N2)c1ccco1 (centres undefined) | 8.9µM
O=C(NCCc1ccccn1)C1CN(S(=O)(=O)c2cccnc2)CC12CCCCC2 (centres undefined) | 0
CCC(Cn1ccnc1-c1ccc(SC)cc1)N1CCN(C)CC1 (centres undefined) | 0
COc1ccc(-c2noc([C@@H](C)NCC3CCCCC3)c2C(=O)O)cc1 | 0
O=C(C1CCCC1)N1CC2(CCN(CC3CC3)C2)Cc2ccccc21 (centres undefined) | 8.9µM
O=C(Nc1ccc(-c2nnc3n2CCCC3)cc1)c1cc(-c2ccccc2)n[nH]1 | 14µM
Cn1nc(NC(=O)C2CCS(=O)(=O)C2)c2c(Oc3cccnc3)cccc21 (centres undefined) | 0
c1c[nH]c(C2CCCC2)n1 | 0
O=C1CN(C(=O)c2ccnc(-c3nnc4ccc(Nc5ccccc5)nn34)c2)CCN1 | 0
Cn1ncc(N2CCC(C(=O)NCC3CC3)C2)cc1=O (centres undefined) | 0
Cc1ccc(C)c(NC(=O)N2CCCC(Cn3cnc4cccnc43)C2)c1 (centres undefined) | 0

Screening data: PubChem, National Center for Advancing Translational Sciences (NCATS)
